Where “and” joins values, the source holds several entries; their conditions need not be identical. Identical values can stand only once. The whole screen tested about 5,500 compounds, of which about 2,000 (36%) were called active. About 18% were inconclusive and are not listed. Cut-off read from the data, not from the text of the source: active = normalized growth mostly below about 0.91 (no sharp cut-off); inconclusive = no clear call, values can overlap the other calls; inactive = mostly above about 0.92. This is one part of the list.
Experiment: chemical genetic growth profiling, strain panel (AID 1159580);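 note: tested at 20 µM; growth read once vehicle control cultures reached saturation at 30 °C; 1 = growth at the plate median or of vehicle wells; lower values mean less growth of the strain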
Conditions: S. cerevisiae deletion strains, growth OD

Measured: normalized growth

C[N+]12CCC(CC1)C(OC(=O)C(O)(c1ccccc1)c1ccccc1)C2 (configuration not stated)
inactive: locus YAL013W, strain DEP1, stronger effect = lower value 0.995 | locus YAL021C, strain ccr4, stronger effect = lower value 0.983 | locus YAL026C, strain drs2, stronger effect = lower value 1.01 | locus YAL030W, strain snc1, stronger effect = lower value 0.985 | locus YBL061C, strain skt5, stronger effect = lower value 0.968 | locus YBR009C, strain hhf1, stronger effect = lower value 0.989 | locus YBR021W, strain FUR4, stronger effect = lower value 0.99 | locus YBR023C, strain chs3, stronger effect = lower value 0.987 | locus YBR171W, strain sec66, stronger effect = lower value 0.957 | locus YBR229C, strain ROT2, stronger effect = lower value 0.989 | locus YBR231C, strain swc5, stronger effect = lower value 0.995 | locus YBR279W, strain paf1, stronger effect = lower value 0.985 | locus YCL011C, strain gbp2, stronger effect = lower value 0.951 | locus YCL016C, strain dcc1, stronger effect = lower value 0.956 | locus YCL029C, strain bik1, stronger effect = lower value 0.956 | locus YCL061C, strain MRC1, stronger effect = lower value 0.992 | locus YCL069W, strain vba3, stronger effect = lower value 0.998 | locus YCR088W, strain abp1, stronger effect = lower value 0.984 | locus YDL005C, strain med2, stronger effect = lower value 0.974 | locus YDL035C, strain GPR1, stronger effect = lower value 1.03 | locus YDL040C, strain nat1, stronger effect = lower value 0.993 | locus YDL074C, strain BRE1, stronger effect = lower value 0.975 | locus YDL101C, strain DUN1, stronger effect = lower value 0.975 | locus YDL134C, strain PPH21, stronger effect = lower value 0.981 | locus YDL185W, strain tfp1, stronger effect = lower value 0.974 | locus YDL192W, strain arf1, stronger effect = lower value 0.992 | locus YDR001C, strain nth1, stronger effect = lower value 0.978 | locus YDR069C, strain doa4, stronger effect = lower value 0.982 | locus YDR101C, strain arx1, stronger effect = lower value 0.971 | locus YDR137W, strain rgp1, stronger effect = lower value 0.975 | locus YDR150W, strain NUM1, stronger effect = lower value 0.996 | locus YDR159W, strain sac3, stronger effect = lower value 1.01 | locus YDR162C, strain NBP2, stronger effect = lower value 1 | locus YDR195W, strain ref2 0.983 | locus YDR297W, strain sur2, stronger effect = lower value 0.976 | locus YDR318W, strain mcm21, stronger effect = lower value 0.975 | locus YDR334W, strain swr1, stronger effect = lower value 0.938 | locus YDR335W, strain msn5, stronger effect = lower value 0.971 | locus YDR388W, stronger effect = lower value 0.984 | locus YDR392W, strain spt3, stronger effect = lower value 0.922 | locus YDR502C, strain sam2, stronger effect = lower value 0.987 | locus YEL003W, strain gim4, stronger effect = lower value 0.987 | locus YEL037C, strain rad23, stronger effect = lower value 0.988 | locus YEL061C, strain CIN8 (second series), stronger effect = lower value 0.987 | locus YEL061C, strain CIN8, stronger effect = lower value 0.993 | locus YER015W, strain faa2, stronger effect = lower value 0.987 | locus YER016W, strain bim1, stronger effect = lower value 0.989 | locus YER110C, stronger effect = lower value 0.975 | locus YER111C, strain swi4, stronger effect = lower value 0.987 | locus YER155C, strain BEM2 (second series), stronger effect = lower value 1.01 | locus YER155C, strain BEM2, stronger effect = lower value 0.983 | locus YER167W, strain BCK2, stronger effect = lower value 0.992 | locus YFR010W, strain ubp6, stronger effect = lower value 0.981 | locus YGL078C, strain dbp3, stronger effect = lower value 0.992 | locus YGL086W, strain mad1, stronger effect = lower value 1 | locus YGL167C, strain pmr1, stronger effect = lower value 0.976 | locus YGL173C, strain kem1, stronger effect = lower value 0.974 | locus YGL227W, strain vid30, stronger effect = lower value 0.979 | locus YGL240W, strain doc1, stronger effect = lower value 0.981 | locus YGL248W, strain PDE1, stronger effect = lower value 0.99 | locus YGL253W, strain hxk2, stronger effect = lower value 0.966 | locus YGR078C, strain PAC10, stronger effect = lower value 0.983 | locus YGR135W, strain pre9, stronger effect = lower value 0.971 | locus YGR229C, strain SMI1, stronger effect = lower value 1 | locus YGR252W, strain gcn5, stronger effect = lower value 1.09 | locus YHR013C, strain ard1, stronger effect = lower value 0.962 | locus YHR027C, strain rpn1, stronger effect = lower value 0.974 | locus YHR030C, strain SLT2, stronger effect = lower value 0.988 and 0.977 | locus YHR079C, strain IRE1 (second series), stronger effect = lower value 0.97 | locus YHR079C, strain IRE1, stronger effect = lower value 1 | locus YHR094C, strain hxt1, stronger effect = lower value 0.982 | locus YHR129C, strain ARP1, stronger effect = lower value 0.99 | locus YHR142W, strain chs7, stronger effect = lower value 0.944 | locus YHR200W, strain rpn10, stronger effect = lower value 0.979 | locus YIL066C, strain RNR3, stronger effect = lower value 0.983 | locus YIL073C, strain SPO22, stronger effect = lower value 0.972 | locus YIL125W, strain kgd1, stronger effect = lower value 0.994 | locus YIR030C, strain dcg1, stronger effect = lower value 0.971 | locus YJL092W, strain hpr5, stronger effect = lower value 0.985 | locus YJL095W, strain BCK1 (second series), stronger effect = lower value 0.981 | locus YJL095W, strain BCK1, stronger effect = lower value 0.967 and 0.963 | locus YJL115W, strain asf1, stronger effect = lower value 0.968 | locus YJL129C, strain trk1, stronger effect = lower value 0.974 | locus YJL134W, strain LCB3, stronger effect = lower value 0.994 | locus YJL154C, strain vps35, stronger effect = lower value 0.98 | locus YJL164C, strain tpk1, stronger effect = lower value 0.979 | locus YJL166W, strain qcr8, stronger effect = lower value 0.95 | locus YJL168C, strain set2, stronger effect = lower value 0.984 | locus YJL187C, strain SWE1 (second series), stronger effect = lower value 0.974 | locus YJL187C, strain SWE1, stronger effect = lower value 0.988 | locus YJR043C, strain POL32, stronger effect = lower value 0.99 | locus YJR066W, strain TOR1, stronger effect = lower value 0.987

Reference: PubChem BioAssay AID1159580 (chemical genetic matrix, 2015)
